Bioassay records from PubChem BioAssay.
Only some compounds are listed: those with a hit (about 2.8% of all), similar ones and a draw of the others.
PP1 counter: blocks human PP1-alpha phosphatase, a PP5 counter-screen; P62136; purified PP1alpha, OMFP fluorescence; inhibition, % at 6.7 µM; 320,000 compounds, 0.9% hits;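 active = inhibition above the mean inhibition of all tested compounds plus 3 SD, computed separately for each screening campaign, cut at about 15% in these data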
Target sequence (P62136 whole entry, looked up): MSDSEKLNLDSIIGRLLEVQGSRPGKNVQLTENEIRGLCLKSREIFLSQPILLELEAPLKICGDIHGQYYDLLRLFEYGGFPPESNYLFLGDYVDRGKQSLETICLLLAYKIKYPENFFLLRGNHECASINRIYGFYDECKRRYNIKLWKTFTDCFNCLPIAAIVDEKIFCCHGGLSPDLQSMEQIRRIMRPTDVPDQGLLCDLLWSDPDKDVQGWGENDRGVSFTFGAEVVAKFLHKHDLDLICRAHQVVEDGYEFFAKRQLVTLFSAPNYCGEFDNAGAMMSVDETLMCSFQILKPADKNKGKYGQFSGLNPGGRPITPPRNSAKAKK
PP5 inh: inhibitors of human protein phosphatase 5 (PP5) | inhibition, % at 6.7 µM | P53041 | purified PP5c, OMFP substrate fluorescence | AID 1987 | 320,000 compounds, 0.18% hits;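 active = inhibition above the campaign's mean inhibition across all tested compounds plus 3 SD, cut at about 9.5% in these data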;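 also: 0% = DMSO only and 100% = 100 µM cantharidin control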
JMJD2C inh: inhibitors of human GASC-1 (JMJD2C) demethylase. GST-JMJD2C(1-420) H3K9me3 demethylation, DELFIA europium. AID 2099. inhibition, % at 2.35 µM. Q9H3R0. 330,000 compounds, 0.069% hits;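 active = more than half of a compound's replicate wells show inhibition beyond 50%, single wells judged on their own value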;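 also: signal counts dimethyl H3K9 product captured on neutravidin plate; 0% = median of DMSO wells and 100% = 0.3 times that DMSO median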
Rev-erbA mod: Rev-erb alpha (human) modulation; 370,000 compounds, 0.79% hits; activity, % at 10 µM; Rev-erbα–FITC-DNA binding, fluorescence polarization, 90 min; P20393;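 active = activity above about 14%, limit read from the data; passing the limit was not always enough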;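 also: 0% = DMSO wells with 35 nM protein and 100% = DMSO wells with 750 nM protein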
PG9 Ab binder: small molecules binding HIV-1 gp120 antibody PG9. TR-FRET gp120-PG9 antibody binding. inhibition, % at 6.7 µM. 360,000 compounds, 0.43% hits; in the data active = inhibition above about 8.5%
proKLK7 act: activates the human kallikrein-7 zymogen. purified proKLK7, EDANS-DABCYL substrate fluorescence; 100% is mature enzyme control, 0% vehicle. activation, % at 7 µM. 370,000 compounds, 0.9% hits. AID 652039;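 active = activation above the mean of all tested compounds plus 3 SD, computed per campaign excluding outliers beyond control limits, cut at about 13% in these data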
Target sequence (P49862 whole entry, looked up): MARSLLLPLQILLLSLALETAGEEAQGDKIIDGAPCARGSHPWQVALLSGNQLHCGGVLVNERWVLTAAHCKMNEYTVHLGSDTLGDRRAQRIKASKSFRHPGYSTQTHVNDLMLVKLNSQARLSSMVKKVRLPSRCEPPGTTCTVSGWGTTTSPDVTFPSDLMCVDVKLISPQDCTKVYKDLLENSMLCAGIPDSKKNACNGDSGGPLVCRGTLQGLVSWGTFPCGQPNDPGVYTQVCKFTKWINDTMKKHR
PP1 inh confirm: confirmation of human PP1 phosphatase inhibitors; shares compounds with PP1 counter; purified PP1alpha, OMFP substrate fluorescence; 1,900 compounds, 52% hits; inhibition, % at 6.7 µM; AID 2358;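 active = mean PP1 inhibition above a set limit taken from the earlier primary screen, cut at about 15% in these data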
PP5 inh counter: inhibits human PP5 phosphatase in PP1 counter-screen. 1,900 compounds, 4% hits. inhibition, % at 6.7 µM. purified PP5c, OMFP fluorescence. shares compounds with PP1 counter. AID 2360;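 active = mean PP5 inhibition over triplicate wells above about 9.5% taken from the earlier PP1 screen, limit read from the data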
Numbers without * were called inactive; ? = inconclusive; . = no result shown.

SMILES	PP1 counter	PP5 inh	JMJD2C inh	Rev-erbA mod	PG9 Ab binder	proKLK7 act	PP1 inh confirm	PP5 inh counter
Cc1cc2c(C)nc(N/N=C/c3ccc([N+](=O)[O-])cc3)nc2o1	18.0*	1.9	4.9	-29.2	-2.9	0.3	33.1*	-3.0
COc1cc(OC)nc(NC(=O)CS(=O)(=O)c2ccccc2)n1	29.5*	-0.3	?	5.0	1.2	0.4	-3.0	-1.4
COC(=O)[C@]12C[C@H](CC(=O)NCCCN3CCCC3=O)C(=O)N(Cc3cccc4ccccc34)C1=C[C@H](C1CCCC1)O[C@@H]2C	.	.	.	10.1	.	-0.1	.	.
O=c1c(-c2ccccc2)nc2ccccc2n1C(c1ccccn1)c1nc2ccccc2[nH]1 (stereo not drawn)	.	.	.	-1.1	1.2	4.2	.	.
CC(C)NC(=O)N(C)C[C@H]1OCc2cn(nn2)CCCC(=O)N([C@H](C)CO)C[C@@H]1C	.	.	.	-1.0	0.2	-0.8	.	.
CCN(CC)c1ccc2c(C)c(CN3CCOCC3)c(=O)oc2c1	1.6	-0.3	64.3	.	.	.	.	.
COc1cc2oc(=O)c(Br)c(C)c2c(OC)c1OC	0.3	1.2	.	10.6	4.8	-0.6	.	.
O=C(O)C1Nc2ccc(OC(F)(F)F)cc2C2C=CCC12 (stereo not drawn)	21.6*	-0.5	4.7	.	.	.	4.5	-1.2
Cc1cc(-c2csc(NC(=O)c3ccc(=O)[nH]c3)n2)c(C)n1Cc1ccccc1	27.5*	-0.7	10.7	-5.2	-2.5	-0.4	14.3	-1.7
O=C(Nc1ccc(Br)cc1)c1ccc(N2C(=O)C3CC=C(Cl)CC3C2=O)cc1 (stereo not drawn)	26.5*	2.7	-7.5	-5.3	-3.0	-1.2	25.6*	-3.2
COc1ccccc1N1Cc2ccccc2C1	18.0*	2.7	5.8	9.6	-0.9	0.3	24.2*	1.9
CC(=O)Nc1ccc(OC(=O)c2ccco2)cc1	19.5*	1.9	95.3	-3.9	0.5	-0.6	-4.9	-5.5
CCCNC(=O)C(Cc1ccc(OC)cc1)NC(=O)c1ccc(Cl)cc1 (stereo not drawn)	-4.1	-1.5	0.5	-2.3	-1.3	-0.1	.	.
COc1ccc(-c2nc(-c3cccs3)no2)cc1	1.6	0.7	-3.6	0.9	-0.1	-0.1	.	.
COc1ccc(C2/C(=C(\O)c3ccc4c(c3)OCCO4)C(=O)C(=O)N2c2nc(C)c(C(C)=O)s2)cc1 (stereo not drawn)	18.8*	1.9	4.7	5.2	-0.3	-2.6	11.0	-5.7
CN[C@@H]1[C@H](OC2[C@H](O[C@H]3[C@H](O)[C@@H](O)[C@H](N=C(N)N)[C@@H](O)[C@@H]3N=C(N)N)O[C@@H](C)[C@]2(O)C=O)O[C@@H](CO)[C@H](O)[C@H]1O (stereo partly drawn)	.	.	.	-5.1	.	.	.	.
COc1ccc(NC(=O)COc2nsnc2N2CCOCC2)cc1	-5.9	2.6	-4.3	1.2	-0.3	1.2	.	.
COCc1cc(CN2CCCC2)c(O)c2ncccc12	7.5	0.6	9.4	-0.7	-0.7	0.2	.	.
COc1cnc(-c2ccccc2)nc1Oc1cccc(C)c1	0.5	5.5	-1.2	-3.9	-0.1	0.0	.	.
O=C(/C=C/c1ccco1)NC(=S)Nc1cccc(-c2nc3ccccc3s2)c1	24.3*	3.0	-2.0	-1.4	-0.2	0.3	10.4	1.1
Cc1ccccc1Nc1nc(NCc2ccco2)c2ccccc2n1	24.6*	3.7	-6.2	-2.8	0.0	-0.1	-2.3	-0.1
CCOC(=O)C(Cc1ccccc1)CP(=O)(OC)[C@@H](C)NC(=O)OCc1ccccc1 (stereo partly drawn)	.	.	.	-2.6	.	0.5	.	.
COc1ccc(OC)c(/C=C/c2ccc3cccc(O)c3n2)c1	18.7*	4.0	-20.0	3.9	-0.4	4.2	18.3*	-2.0
Cc1ccc(Cn2nnc3c(=O)[nH]c(C4CCN(S(=O)(=O)c5cc(C)ccc5C)CC4)nc32)cc1	27.8*	3.7	-5.5	2.5	-2.0	1.1	24.1*	3.6
O=C(c1cc(-c2ccco2)on1)N1CCN(C(c2ccccc2)c2ccccc2)CC1	19.4*	2.7	9.8	-1.2	1.4	-0.6	6.9	-1.1
SMILES	PP1 counter	PP5 inh	JMJD2C inh	Rev-erbA mod	PG9 Ab binder	proKLK7 act	PP1 inh confirm	PP5 inh counter
CN(Cc1ccccc1)S(=O)(=O)c1ccc(C(=O)Nc2nnc(C3CC3)o2)cc1	36.4*	2.2	-2.6	.	.	.	31.1*	-0.2
COc1cc([N+](=O)[O-])cc(/C=N/NC(=O)CSc2ccccn2)c1O	20.9*	-0.2	9.3	5.4	-1.9	0.0	23.8*	-5.9
COc1ccc(Oc2nc(-c3ccccn3)ncc2OC)cc1	21.5*	2.9	-13.1	-3.3	-3.5	1.0	32.2*	3.1
Cc1ccc(-n2c(SCc3cccc(F)c3)nc3ccccc3c2=O)cc1	.	.	.	1.7	.	0.2	.	.
NC(=O)[C@H](Cc1cc2ccccc2s1)NC(=O)[C@@H]1CC2(CC(c3cccc(NC(=O)[C@@H]4CCC(=O)N4)c3)=NO2)CN1C(=O)/C=C/c1c(F)cccc1Cl (stereo partly drawn)	30.1*	5.3	-2.1	.	.	.	20.0*	6.2
Cc1cnc(NC(=O)c2ccc3c(c2)OCCO3)s1	-2.4	2.0	.	3.7	-0.1	0.4	.	.
CN(C)/C=N/c1nc2nccc(-c3ccc(F)cc3)n2n1	-0.2	-0.9	2.1	-4.1	-0.9	12.3	.	.
CC(C)c1cc2c(c(O)c1O)[C@@]13CCCC(C)(C)C1CC2OC3=O (stereo partly drawn)	44.1*	0.4	127.1	2.2	2.1	-0.5	2.5	-4.2
CCOc1cc(/C=N/NC(=O)Cn2nc([N+](=O)[O-])cc2C)ccc1OCc1ccc(F)cc1	17.7*	0.5	5.4	5.4	-2.3	0.3	16.6*	-2.4
COc1ccc2c3c([nH]c2c1)C1=NCC[C@]12c1ccccc1N=CN2CC3	.	.	.	1.0	.	.	.	.
CCCCC(CC)CN=C(N)NC(N)=NCCCCCCN=C(N)NC(N)=NCC(CC)CCCC (stereo not drawn)	45.7*	7.1	.	.	.	.	28.7*	3.8
COc1ccc(CNC(=O)c2ccc(CNc3c(NC4CCCCC4)c(=O)c3=O)cc2)cc1	25.1*	1.8	7.9	6.2	-1.3	-0.5	14.4	-4.2
COc1ccc(-c2cc(C)nc(SCc3cccc(C(=O)O)c3)n2)cc1	-1.2	1.6	-14.2	0.3	-1.7	0.6	.	.
